Results taken from PubChem BioAssay AID1662 (Broad Institute, 2009).
About 4,000 (1.3%) of roughly 300,000 compounds were called active. The full list was thinned out, with actives kept by preference. Unmarked numbers belong to inactive results.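 Rule for the calls: active = mean replicate score, as percent of positive control median, at least 50; inconclusive = mean below 50 but one replicate at or above 50; inactive = mean and every replicate below 50.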

Assay: S. pyogenes SKKanGAS growth inhibitors in kanamycin, primary screen, streptokinase expression inhibitor project, SKKanGAS strain, BacTiter-Glo luminescence (AID 1662);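 note: strain carries kanamycin resistance gene driven by streptokinase promoter and grows in 40 µg/ml kanamycin; loss of luminescence reflects streptokinase promoter inhibition or plain growth inhibition; 0% = median of DMSO wells and 100% = positive control at its reference dose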
Conditions: 6 h, at 7.5 µM, hits give high values
CCOC(=O)c1nnn(CC(=O)Nc2cccc(F)c2)c1C(=O)OCC showed an inhibition of -0.0535%. For CC(C)(C)NC(=O)c1cccc(NC(=O)Cc2ccc(Br)cc2)c1, the inhibition was 0.415%. O=C1OC(OC(=O)c2ccccc2Br)C(N2CCOCC2)=C1Cl (stereo unspecified) gave an inhibition of 35.8%. Work on CC1=C(C(=O)Nc2ccccc2)C(c2cccs2)C(C#N)=C(SCC#N)N1 (stereo unspecified) yielded an inhibition of 15.4%. With Cn1nc(-c2ccccc2)c(CO)c1Sc1ccccc1 the inhibition was -5.22%. With COc1cccc(/C=N/NC(=O)c2[nH]nc3c2CCc2ccccc2-3)c1O the inhibition was 79% (active). Work on O=[N+]([O-])c1ccc(O)c(/C=N/Nc2ccccc2[N+](=O)[O-])c1 yielded an inhibition of 17.8%. Compound CCn1c(SCC(=O)Nc2ccc(S(=O)(=O)Nc3onc(C)c3C)cc2)nnc1-c1ccccc1 has an inhibition of -0.983%. In the case of COc1ccc(Cc2nc(-c3ccccn3)no2)cc1OC, the inhibition was 29.5%. In the case of CCc1nc(NCCO)c(C#N)c2c1CCCC2, the inhibition was -3.02%. For COc1ccc(-n2cc(-c3ccccc3)c3c(=S)nc[nH]c32)cc1, the inhibition was 54.1% (active). For CCc1nnc(NC(=O)C2CC(=O)N(c3ccc4c(c3)OCCO4)C2)s1 (stereo unspecified), the inhibition was -3.71%. In the case of Cc1cc2c(c(=O)n1C)C(C(C)C)C(C#N)=C(N)O2 (stereo unspecified), the inhibition was -0.711%. For Cc1[nH]n(-c2ccccc2)c(=O)c1/C=N/NC(=O)c1ccoc1C, the inhibition was -29.8%. Work on Cc1ccc(NS(=O)(=O)c2ccc(C)c(NC(=O)COc3ccc4ccccc4c3)c2)c(C)c1 yielded an inhibition of 29.6%. In the case of COc1ccc(C(=O)/C=C/c2ccc(-c3ccccc3)cc2)cc1CSCC(=O)O, the inhibition was 51.6% (active). O=C(c1cccs1)C1C(c2ccc(Br)cc2)NC(=S)NC1(O)C(F)(F)F (stereo unspecified) gave an inhibition of -1.18%. For O=C(Nc1nnc(-c2ccc(Cl)cc2)o1)c1ccccc1Br, the inhibition was 93.9% (active). For O=S(=O)(Nc1cccc(-c2ccc(N3CCOCC3)nn2)c1)c1ccc(Cl)c(Cl)c1, the inhibition was 53.5% (active). Compound CCn1c(SCC(=O)NC2CC2)nnc1-c1ccccn1 has an inhibition of 0.558%. Work on CCN(CC(=O)Nc1cc(Cl)ccc1C)C(=O)CN1C(=O)NC2(CCCC2)C1=O yielded an inhibition of 9.28%. Cc1ccc(C(=O)NNC(=O)C(C)Oc2ccc3ccccc3c2)o1 (stereo unspecified) showed an inhibition of -4.95%. With CN1CCN(C2Cc3ccc(Cl)cc3Sc3ccc(F)cc32)CC1 (stereo unspecified) the inhibition was 68.7% (active). Cc1cccn2c(CNCC(C)Oc3cccnc3)c(C(=O)N3CCOCC3)nc12 (stereo unspecified) showed an inhibition of -4.82%. Work on CC(c1cccnc1)N(CCN(C)C)C(=O)Nc1ccc(Cl)c(Cl)c1 (stereo unspecified) yielded an inhibition of -0.312%. In the case of CSc1ccc(CN(C)CC(=O)NCc2ccc(F)cc2)cc1, the inhibition was -18.5%. In the case of O=C(NC(Cc1c[nH]c2ccccc12)C(=O)N/N=C/c1ccc(Br)cc1)c1cccs1 (stereo unspecified), the inhibition was 66.8% (active). Work on Cc1cccc(NC(=S)Nc2ccc(Br)cc2)c1 yielded an inhibition of 5.45%. In the case of CC(=O)c1cccc(NC(=O)C2CCN(C(=O)c3ccccc3Cl)CC2)c1, the inhibition was -0.79%. For Cc1cccc(N2CCN(C(=O)c3cnn4c(C(F)F)cc(-c5ccccc5)nc34)CC2)c1C, the inhibition was 38.6%. CCC(=O)Nc1ccc(-c2ccc(N3CCCCC3)nn2)cc1 gave an inhibition of 1.15%. With Cc1ccc2c(c1)c1ncnc(N3CCc4ccccc4C3)c1n2C the inhibition was 47.1%. In the case of O=C(Nc1ccccc1)N1CCN(C(=O)Nc2ccccc2)CC1, the inhibition was 3.57%. N#C/C(=C(/O)COc1cccc2ccccc12)c1nc2ccccc2[nH]1 gave an inhibition of 7.13%. For CCOC(=O)c1ccc(NC(=O)c2nc[nH]c2C(=O)N[C@@H](CCCCNC(=O)OC(C)(C)C)C(=O)OC(C)(C)C)cc1, the inhibition was 50.8% (active). Compound COc1ccccc1CCC(=O)NNC(=O)c1ccncc1 has an inhibition of -5.32%. Work on Cc1nc(COc2cc3oc(=O)cc(C)c3cc2Cl)cs1 yielded an inhibition of -7.93%. For CSc1c(SCc2ccccc2)cnn(Cc2ccccc2)c1=O, the inhibition was 66.2% (active). Compound COc1ccc(N=Nc2c(-c3ccc(OC)cc3)[nH]oc2=O)cc1 has an inhibition of 6.47%. Compound O=C(NC1CCCCC1)c1cc([N+](=O)[O-])ccc1N1CCOCC1 has an inhibition of 3.56%. Work on O=C(/C=C/c1ccc(Cl)cc1)NCCCn1ccnc1 yielded an inhibition of -2.11%. Work on CN(c1cccc(NC(=O)Nc2ccc(Cl)cc2)c1)S(C)(=O)=O yielded an inhibition of -13.9%. In the case of Cc1cccc(NC(=O)Nc2nnc(-c3ccccc3)o2)c1, the inhibition was 15%. For COc1ccc(N2CCN(CCCNC(=O)C3CCN(S(=O)(=O)N4CCOCC4)CC3)CC2)cc1, the inhibition was 0.276%. COCCCNC(=O)CSc1nc2ccc(N3CCOCC3)cc2c(=O)n1CCc1ccccc1 gave an inhibition of 34.6%. In the case of CCCCCC(O)c1cccc(OCc2ccc3ccccc3n2)c1 (stereo unspecified), the inhibition was 15.6%. For O=C(Nc1ccccc1Cl)/C(Cl)=C(\Cl)S(=O)c1ccccc1 (stereo unspecified), the inhibition was 75.1% (active). In the case of CCC(=C/c1sc2ccc3ccccc3c2[n+]1C)/C=C1\Sc2ccc3ccccc3c2N1C, the inhibition was 69.5% (active). In the case of CC1(C)C=C2[C@H]3CC[C@@H]4[C@@]5(C)CCC(=O)C(C)(C)[C@@H]5CC[C@@]4(C)[C@]3(C)CC[C@@]2(C(=O)O)CC1, the inhibition was 96.7% (active). In the case of FC(F)Oc1ccccc1C1CC(c2ccc(Br)s2)Nc2ncnn21 (stereo unspecified), the inhibition was 59.5% (active). Cc1cc(C)c2c(=O)[nH]c(SCC(=O)Nc3ccc(Br)cc3)nc2n1 showed an inhibition of 30%. Compound CCOC(=O)c1cnc(Nc2nc3ccccc3o2)nc1CSC(=S)N1CCCCC1 has an inhibition of 30.1%. For CC(=O)Nc1ccc(S(=O)(=O)Nc2nc(-c3ccc(C(C)(C)C)cc3)cs2)cc1, the inhibition was 0.664%. Cc1ccc(OCc2nnc(SC3CCc4ccccc4C3=O)n2C)cc1 (stereo unspecified) showed an inhibition of 1.05%. N=c1ccn(CC(=O)NC(N)=O)c2ccccc12 showed an inhibition of -5.02%. Compound O=C(O)/C=C/c1cn(Cc2ccccc2)nc1-c1cccs1 has an inhibition of 8.13%. Clc1ccc(C2CC(c3cccs3)n3ncnc3N2)cc1Cl (stereo unspecified) showed an inhibition of -0.937%. Compound CCOCCCNc1nc(-c2ccccc2)nc2ccccc12 has an inhibition of -2.19%. Work on CC(=O)O[C@H]1CC[C@@]2(C)[C@@H](CC[C@@H]3[C@@H]2CC[C@]2(C)[C@@H](C(C)(C)O)C[C@@H]32)C1 yielded an inhibition of 29%. NC(=O)c1nnsc1-c1ccc(-c2snnc2C(N)=O)cc1 gave an inhibition of 2.07%. CCCCCCc1ccc(O)cc1O gave an inhibition of 9.42%. CC1CC(=O)N(CC(=O)Nc2cccc(Cl)c2)c2ccccc2S1(=O)=O (stereo unspecified) gave an inhibition of -1.88%. Compound CCN(CCn1cccn1)C(=O)CC1C(=O)NCCN1Cc1cccc(OC)c1OC (stereo unspecified) has an inhibition of -6.29%. In the case of O=S(=O)(NCC1CC1)c1ccc(F)c(Cl)c1, the inhibition was -1.69%. Work on CCc1c(C)c2ccc(OC3CCCCC3=O)cc2oc1=O (stereo unspecified) yielded an inhibition of -6.62%. Compound COc1cc(OC)c(/C=N/NC(=O)c2ccc([N+](=O)[O-])cc2)cc1Br has an inhibition of -10.8%. For CC1(C)SC2C(NC(=O)COc3ccccc3)C(=O)N2C1C(=O)O (stereo unspecified), the inhibition was 102% (active). With CCCCc1nc(NCCN)c(C#N)c2c1CSC(C)(C)C2 the inhibition was -15.3%. Work on O=C(COC(=O)CNS(=O)(=O)c1ccc(F)c(F)c1F)NC1CCCC1 yielded an inhibition of 2.52%. With CSc1ncccc1C(=O)NCc1ccccc1Cl the inhibition was -1.26%. Work on C[C@H](NC(=O)c1nc[nH]c1C(=O)N[C@@H](C)C(=O)OC(C)(C)C)C(=O)OC(C)(C)C yielded an inhibition of 1.23%. In the case of CCOc1ccccc1NC(=O)Cn1nnc(C(=O)NCc2cccs2)c1N, the inhibition was -0.164%. For Cc1cc(C)c2nc(-c3cccnc3)cc(C(=O)Nc3ccc(S(=O)(=O)Nc4onc(C)c4C)cc3)c2c1, the inhibition was 64.7% (active). For CCCCCCc1cc2cc(-c3nnc(-c4ccccc4)o3)c(=O)oc2cc1O, the inhibition was 62% (active). In the case of COC(=O)c1ccc(C(=O)OC)c(NC(=S)N2CCN(c3cc(Cl)ccc3C)CC2)c1, the inhibition was 14.5%. With COc1ccc(C(CNC(=O)c2cc3c(s2)CCCC3)N2CCOCC2)cc1 (stereo unspecified) the inhibition was -4.29%. O=C(CCc1nnc2ccc(NCc3ccco3)nn12)Nc1cc(F)ccc1F gave an inhibition of -0.213%. For C[C@@H]1CC[C@]2(O[C@@H](CCO)C[C@H](O)[C@H]2O)O1, the inhibition was -1.49%. For CSc1nc2ccc(NC(=O)c3c(F)cccc3F)cc2s1, the inhibition was -1.79%. Compound O=C(Nc1ccccc1-c1nnn(CC(=O)N2CCCc3ccccc32)n1)c1cccc(Cl)c1 has an inhibition of -0.017%. With CC1CCCCN1S(=O)(=O)c1ccc(C(=O)Nc2nnc(-c3cccs3)o2)cc1 (stereo unspecified) the inhibition was 99.8% (active). Compound COc1cc(C=O)ccc1Oc1nnnn1-c1ccccc1 has an inhibition of 24.2%. COc1ccc(OCC(=O)NCCS(=O)(=O)N2CCN(c3ccc(F)cc3)CC2)cc1 showed an inhibition of -2.54%. In the case of CCCCCC(O)(CCN1CCCCC1)c1ccccc1 (stereo unspecified), the inhibition was -0.734%. O=C1NN(c2ccccc2)C(=O)/C1=C/c1ccc(-c2cccc(C(=O)O)c2)o1 gave an inhibition of -2.46%. CC(=O)CCC(=O)c1ccc2ccccc2c1 gave an inhibition of 3.19%. For COc1ccccc1NC(=O)CSc1nc2sc(C)c(C)c2c(=O)n1Cc1ccco1, the inhibition was 52.6% (active). In the case of C/[N+]([O-])=C\c1ccc([N+](=O)[O-])o1, the inhibition was 1.43%. For COc1cccc(/C=N/Nc2cc(C)nc(-c3ccccc3O)n2)c1O, the inhibition was 64.5% (active). O=C(Nc1nc2ccccc2s1)c1ccc2c(c1)OCO2 showed an inhibition of -10.7%. CC(=O)c1ccc(N2CCN(C(=O)CCNC(=O)Cn3ccc4ccccc4c3=O)CC2)cc1 gave an inhibition of 0.0785%.
